Source: PubChem BioAssay (EPA / NIEHS)
The source made the active and inactive calls. How the source made its calls: active means hit-call score of the fitted dose curve at least 0.9, where 1 is the maximum; inactive means score below 0.9.

The compounds below were run on Human Leukocyte Antigen - DR isotype (HLADR), HLA-DRA (gene 3122) (assay: BSK_3C_HLADR: BioMAP Diversity Plus: 3C Assay for Human Leukocyte Antigen - DR isotype (HLADR) Biomarker Activity (AID 2283019;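 on outcome: ELISA of cell-surface HLA-DR on HUVEC 24 h after dosing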)). Conditions: primary human endothelial cells (HUVEC); actives raise or lower the signal.
Summary of the method: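 ELISA readout of surface HLA-DR on human umbilical vein endothelium, taken 24 h after chemical treatment. Gain- and loss-of-signal were both fitted relative to DMSO.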

| Structure (SMILES) | AC50 | outcome |
| --- | --- | --- |
| CCN(Cc1cccnc1)C(=O)c1cccc(Cl)c1[C@]1(C)C(=O)N(Cc2ccc(OC)cc2OC)c2ccc(Cl)cc21 | 8.86 µM (active) | – |
| C[C@]12CC[C@@H]3c4ccc(O)cc4CC[C@H]3[C@@H]1CCC2=O | 31.7 µM (active) | – |
| Cc1cc(F)ccc1-c1cc(N2CC[C@@H](O)[C@H]2CO)ncc1N(C)C(=O)C(C)(C)c1cc(C(F)(F)F)cc(C(F)(F)F)c1 | 9.43 µM (active) | – |
| Cc1c2ccccc2c(C)c2c1ccc1ccccc12 | 14.3 µM (active) | – |
| CCN(CC)C(=O)c1cc(S(=O)(=O)Cc2ccccc2)c(N2CCC(c3ccccc3)CC2)cc1N(CC)CCN(C)C | 6.27 µM (active) | – |
| CC1=CC(=O)/C(=C(/C)O)C(=O)O1 | – | inactive |
| CCCCCCCCOc1ccc(C(=O)c2ccccc2)c(O)c1 | 24.7 µM (active) | – |
| CN1C(=O)N(c2ccccc2Br)Cc2cnc(Nc3ccc4c(c3)OCC(CO)O4)nc21 (centres undefined) | 9 µM (active) | – |
| COCC(C)OCC(C)OCC(C)O (centres undefined) | – | inactive |
| CCCOC(=O)c1cc(O)c(O)c(O)c1 | – | inactive |
| COc1cccc([C@H](O)C2CCN(CCc3ccc(F)cc3)CC2)c1OC | – | inactive |
| CC1(C)NC(=O)N(c2ccc([N+](=O)[O-])c(C(F)(F)F)c2)C1=O | – | inactive |
| c1ccc(C[n+]2cccc3ccccc32)cc1 | – | inactive |
| Cc1oc2c(NC(=O)c3c(Cl)cccc3Cl)cccc2c1C(C)(C)O | 21.8 µM (active) | – |

These compounds were tested on Interleukin-8 (IL8), CXCL8 (gene 3576) (assay: BSK_3C_IL8: BioMAP Diversity Plus: 3C Assay for Interleukin-8 (IL8) Biomarker Activity (AID 2283020)). Conditions: primary human endothelial cells (HUVEC); actives raise or lower the signal.
Summary of the method: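 IL-8 was measured by ELISA in HUVEC cultures 24 h after chemical dosing, with gain or loss of signal fitted relative to DMSO. Parallel SRB total-protein staining tracked overt cytotoxicity.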

| Structure (SMILES) | AC50 | outcome |
| --- | --- | --- |
| O=C(Nc1ccc(Cl)cc1)Nc1ccc(Cl)c(Cl)c1 | 1.87 µM (active) | – |
| O=C=NCCCCCCN=C=O | – | inactive |
| Oc1ccc2ccccc2c1 | – | inactive |
| COc1ccc2cc(S(=O)(=O)N[C@H](CC(=O)N[C@H](Cc3ccc(CN4[C@H](C)CCC[C@@H]4C)cc3)C(=O)N(C)C(C)C)c3ccc4c(c3)OCO4)ccc2c1 | 16.3 µM (active) | – |
| CC(C)(C)c1csc(-c2cc3cc(OCc4ccccc4CC(=O)O)ccc3o2)n1 | 18.4 µM (active) | – |
| CC(C)(C)c1cc(/C=C2\SC(N)=NC2=O)cc(C(C)(C)C)c1O | 30.1 µM (active) | – |
| CCOC(=O)O[C@H](C)OC(=O)c1ccc2c(c1)cc(C(=O)NC1CCN(C(C)C)CC1)n2Cc1cc(-c2ccc(Cl)s2)on1 | 6.77 µM (active) | – |
| CN(C)c1ccc(C(=C2C=CC(=[N+](C)C)C=C2)c2ccc(N(C)C)cc2)cc1 | 5.53 µM (active) | – |
| O=c1ccc2ccccc2o1 | – | inactive |
| c1ccc2n[nH]nc2c1 | – | inactive |
| CCN(Cc1cccc(S(=O)(=O)O)c1)c1ccc(C(=C2C=CC(=[N+](CC)Cc3cccc(S(=O)(=O)O)c3)C=C2)c2ccccc2S(=O)(=O)[O-])cc1 | – | inactive |
| CCN(CC)C(=O)c1cc(S(=O)(=O)Cc2ccccc2)c(N2CCC(c3ccccc3)CC2)cc1N(CC)CCN(C)C | 13.8 µM (active) | – |
| CCCCCCCCOc1ccc(C(=O)c2ccccc2)c(O)c1 | – | inactive |
| COc1cccc([C@H](O)C2CCN(CCc3ccc(F)cc3)CC2)c1OC | – | inactive |
| c1ccc(C[n+]2cccc3ccccc32)cc1 | – | inactive |
